This is an account of results in PubChem BioAssay AID1851 (National Center for Advancing Translational Sciences (NCATS), 2009).

Values joined by “and” are separate entries in the source; they are usually repeats but may differ in a detail not shown here. Equal entries are not always repeated. Out of some 16,000 compounds screened, about 5,800 (36%) were called active. About 23% were inconclusive and are not listed. The call rests on the fitted dose curve; in most records, active means well fitted curve in the direction sought with a large enough effect; inconclusive means small, poorly fitted or top-dose-only effect, or effect the other way; inactive means no such curve, though single readings can be large or run the other way. The list shows a part of the results.
On the % scale 0 is the no-effect control and ±100 the full control effect.

This assay deals with Cytochrome P450 2C19 (Homo sapiens) (UniProt P33261). The assay can be described thus: Cytochrome panel assay with activity outcomes. The settings on record: recombinant CYP, pro-luciferin dealkylation, luminescence, p450-cyp2c19; series mostly up to 57.1 µM; activity, negative = inhibition: at the top concentration.
Sequence of Cytochrome P450 2C19 (Homo sapiens) (P33261 whole entry, looked up): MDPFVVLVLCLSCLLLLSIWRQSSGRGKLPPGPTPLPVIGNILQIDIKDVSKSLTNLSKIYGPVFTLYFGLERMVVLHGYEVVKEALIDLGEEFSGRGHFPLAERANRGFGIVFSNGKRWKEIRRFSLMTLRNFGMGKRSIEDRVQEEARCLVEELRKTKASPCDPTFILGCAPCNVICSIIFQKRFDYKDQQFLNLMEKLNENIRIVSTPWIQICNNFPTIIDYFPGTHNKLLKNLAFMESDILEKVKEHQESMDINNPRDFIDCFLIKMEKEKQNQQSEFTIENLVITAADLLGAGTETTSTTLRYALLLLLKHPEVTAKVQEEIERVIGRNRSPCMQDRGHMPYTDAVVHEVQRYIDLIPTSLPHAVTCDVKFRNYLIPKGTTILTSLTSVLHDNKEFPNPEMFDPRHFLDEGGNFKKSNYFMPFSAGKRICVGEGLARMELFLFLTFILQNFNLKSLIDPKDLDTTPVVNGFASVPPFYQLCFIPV
For the compound `CCCN(C/C=C\I)[C@@H]1CCc2cccc(O)c2C1`, the “activity, negative = inhibition” value was -26.9% (inactive).

In the case of `COc1ccc2[nH]cc(CCNc3ccnc(-c4ccccc4C(F)(F)F)n3)c2c1`, the AC50 was 25.1 µM (active).

Consider `CC(=O)N1N=C(c2cccc([N+](=O)[O-])c2)OC1c1ccccc1Cl` (stereo not given), for which the concentration at half-maximal activity (AC50) is 2.82 µM (active).

With `O=C1CN2CCN(CC2)CC(=O)Nc2ccc(cc2)S(=O)(=O)c2ccc(cc2)NC(=O)CN2CCN(CC2)CC(=O)Nc2ccc(cc2)S(=O)(=O)c2ccc(cc2)N1`, the activity, negative = inhibition is -8.07% [at 11.4 µM] (inactive).

Regarding `COc1cc([C@@H](O)CO)ccc1OS(=O)(=O)O`, the “activity, negative = inhibition” value was -27.9% (inactive).

`CCCNC1CCS(=O)(=O)C1` (stereo not given): the “activity, negative = inhibition” value is 3.5% (inactive).

On to `CC1(C)CCC=[N+]1[O-]`, for which the “activity, negative = inhibition” value was 5.41% (inactive).

`O=[N+]([O-])c1cc(/C=N/N2CCN(C3c4ccccc4-c4ccccc43)CC2)ccc1Cl`: the “activity, negative = inhibition” value was 1.97% (inactive).

As to `CN1CCN(c2ncc3nc(CCc4ccccc4)c(=O)n(Cc4ccc(F)cc4)c3n2)CC1`, the “activity, negative = inhibition” value is -34.9% (inactive).

On to `CO[C@H]1COC(=O)C/C=C\[C@H](C)[C@H](OC)COC(=O)[C@@H](C)COC(=O)C/C=C\[C@@H]1C`, for which the activity, negative = inhibition is -8.22% [at 11.4 µM] (inactive) and -6.35% [at 11.4 µM] (inactive).

In the case of `Cc1ccc([N+](=O)[O-])cc1NC(=S)NC(=O)CC(C)(C)C`, the concentration at half-maximal activity (AC50) was 4.47 µM (active).

With `CCOC(=O)N1CCN(C(=O)CNS(=O)(=O)c2cccs2)CC1`, the AC50 is 8.91 µM (active).

On to `COc1ccccc1C(=O)NCCn1cc(SCC(=O)Nc2nnc(C)s2)c2ccccc21`, for which the AC50 was 8.91 µM (active).

For `CC(C)(C)n1nnnc1C(c1cccnc1)N(Cc1ccccc1)Cc1ccco1` (stereo not given), the AC50 is 11.2 µM (active).

For the compound `N#C/C(=C\c1cccs1)C(=O)NCC1CCCO1` (stereo not given), the “activity, negative = inhibition” value was -16.4% (inactive).

Regarding `COc1ccc(C(=O)N2CCC[C@@]3(CCN(Cc4ccc(C#N)cc4)C3)C2)cc1`, the “activity, negative = inhibition” value was -8.34% (inactive).

For the compound `O=C1C[C@@H](O)[C@@H](O)[C@H]2[C@@H]3C(=O)N(C[C@@H]4CCCO4)C(=O)[C@@H]3CC[C@H]12`, the activity, negative = inhibition is 43.9% [at 11.4 µM] (inactive) and 16.6% [at 11.4 µM] (inactive).

Take `Cn1c(C(F)(F)F)nc2c(=O)oc3ccccc3c21`: the “activity, negative = inhibition” value was -18.7% (inactive).

For `C[C@@H](C(=O)Nc1ccc2ccccc2c1)[C@@H]1C[C@@]1(C)[C@@H](NC(=O)c1ccncc1Cl)c1ccccc1`, the “activity, negative = inhibition” value was -38.4% (inactive).

For the compound `Cc1ccc(-c2nn3c(C)nnc3c3ccccc23)cc1S(=O)(=O)NCc1ccccc1`, the AC50 was 5.01 µM (active).

As to `N#C/C(=C/c1cccc(C(F)(F)F)c1)c1nc(CCN2C(=O)c3ccccc3C2=O)cs1`, the concentration at half-maximal activity (AC50) is 3.16 µM (active).

On to `C=CCN1CCc2c(cc(O)c(O)c2Cl)[C@H](c2ccccc2)C1`, for which the “activity, negative = inhibition” value is -40.1% (inactive).

For the compound `COc1ccc(NC(=O)N2CC[C@@]3(CCCN(C(C)=O)C3)C2)cc1`, the “activity, negative = inhibition” value was -14.5% (inactive).

For `CCOC(=O)N1CCC(NC(=O)CSCc2cnn(-c3ccccc3)c2-n2cccc2)CC1`, the concentration at half-maximal activity (AC50) was 5.01 µM (active).

With `O=C(NCC1CCCO1)C1c2ccccc2C(=O)N1Cc1ccc2c(c1)OCO2` (stereo not given), the “activity, negative = inhibition” value is -28% (inactive).

For the compound `Cc1ccc(S(N)(=O)=O)cc1NC(=O)/C=C/c1cccs1`, the “activity, negative = inhibition” value is -24.6% (inactive).

Regarding `COC(=O)C1=C(C)NC(=O)NC1c1ccsc1` (stereo not given), the “activity, negative = inhibition” value was -26.2% (inactive).

In the case of `O=C(CCCN1C(=O)C2C3C=CC(C3)C2C1=O)N1CCN(c2ccccc2)CC1` (stereo not given), the “activity, negative = inhibition” value is -27% (inactive).

On to `c1ccc(N2CCN(CCCOc3ccc4c(c3)OCO4)CC2)cc1`, for which the AC50 was 5.01 µM (active).

Turning to `Nc1ccc(C(=O)C[C@H](N)C(=O)O)cc1O`, the activity, negative = inhibition is -13.9% [at 11.4 µM] (inactive).

For the compound `O=C(N=NC(=O)c1ccc2c(O)n(C3CCCCC3)c(O)c2c1)c1cccnc1`, the “activity, negative = inhibition” value is -21.3% (inactive).

As for `CN(C)C(=O)c1ccc(-c2cncnc2NCc2cccnc2)cc1`, the AC50 was 2.51 µM (active).

As to `Cc1nc2ncnn2c(C)c1CCC(=O)NCc1ccccc1`, the “activity, negative = inhibition” value was -23.7% (inactive).

Take `CC1(CCC(=O)OC2CCCCC2)OCCO1`: the activity, negative = inhibition is -35.8% [at 11.4 µM] (inactive).

Take `COc1cccc(Nc2ncc3nc(-c4ccc(F)cc4)c(=O)n(CCC#N)c3n2)c1`: the “activity, negative = inhibition” value was -41.5% (inactive).

As to `c1ccc2c(NC3CCNCC3)nc(-c3ccoc3)nc2c1`, the “activity, negative = inhibition” value is 15.9% (inactive).

Turning to `CCN1CCN(c2cc(=O)n(-c3cc(Cl)ccc3C)c(=O)[nH]2)CC1`, the “activity, negative = inhibition” value is -12% (inactive).

Take `C[C@@H]1CC[C@H]2C(=O)NC[C@@H](O)CN2[C@@H]1c1ccc(Br)cc1`: the AC50 is 2 µM (active).

For the compound `COc1ccc(C2CC(=O)CC(=O)C2n2cncn2)cc1` (stereo not given), the “activity, negative = inhibition” value is -14.6% (inactive).

Turning to `COCCn1c(=O)c(-c2ccc(Cl)cc2)nc2cnc(Nc3ccccc3)nc21`, the “activity, negative = inhibition” value was 16.1% (inactive).

As to `CS(=O)(=O)N1CCC2(CCN(c3ccccc3)CC2)CC1`, the “activity, negative = inhibition” value was 29.9% (inactive).

In the case of `Cc1cnc(CNc2cc(-c3cccnc3)ncn2)cn1`, the “activity, negative = inhibition” value was -6.34% (inactive).

In the case of `COC(=O)C1(CC(C)C)C=C2C(=C(c3ccccc3)C(=O)C2C)CN1` (stereo not given), the concentration at half-maximal activity (AC50) was 39.8 µM (active).

`Cc1cccc(CSCCNC(=O)c2ccc(N(C)S(=O)(=O)c3ccccc3)cc2)c1`: the AC50 is 1.12 µM (active).

With `CCNc1ncc2nc(C)c(=O)n(C3CC3)c2n1`, the “activity, negative = inhibition” value is -22.7% (inactive).

Take `CC(C)[C@@H]1[C@H]2CC[C@H](C2)[C@H]1N`: the “activity, negative = inhibition” value was -13.4% (inactive).

Take `CCOC(=O)c1sc(NS(=O)(=O)c2ccccc2)nc1C`: the “activity, negative = inhibition” value is -24.1% (inactive).

Regarding `COc1ccc(-n2nnnc2SCC(=O)Nc2ccccc2)cc1`, the AC50 was 3.98 µM (active).

In the case of `Cc1cc(C)cc(NC(=O)CCc2nc3ccccc3[nH]2)c1`, the AC50 was 1.58 µM (active).

Take `CCCn1c2c(c(O)c(C(=O)NCc3ccccc3)c1=O)CCCC2`: the AC50 is 17.8 µM (active).

As to `CCCN(CCC)CCCNC(=O)c1ccc2c(c1)N(CC)C(=O)c1ccccc1S2=O` (stereo not given), the “activity, negative = inhibition” value was 33.6% (inactive).

Turning to `O=C(OCc1ccc(Cl)cc1Cl)c1cccnc1Cl`, the AC50 is 0.355 µM (active).

Regarding `COc1cccc(-c2cncnc2-n2ccnc2)c1`, the half-maximal activity concentration (AC50) was 0.631 µM (active).

With `Cc1nn(C)c(Cl)c1NC(=O)OCc1ccc(F)cc1`, the half-maximal activity concentration (AC50) is 7.08 µM (active).

`CC(=O)N1CCC[C@@]2(CCN(c3ccncc3)C2)C1`: the “activity, negative = inhibition” value is 5.7% (inactive).

On to `CCOc1cc(/C=C2\CCC/C(=C\c3cc(Cl)c(O)c(OCC)c3)C2=O)cc(Cl)c1O`, for which the half-maximal activity concentration (AC50) is 15.8 µM (active).

For `CCC(=O)NNC(=O)CCC(=O)Nc1ccccc1`, the “activity, negative = inhibition” value is -11.9% (inactive).

As to `COc1ccc2[nH]cc(CCNc3ncncc3-c3c(C)noc3C)c2c1`, the AC50 was 3.16 µM (active).

`CC(=O)OCc1c(C(F)(F)F)nn(C)c1Sc1ccccc1`: the half-maximal activity concentration (AC50) is 0.891 µM (active).

Consider `O=c1c(-c2ccc(F)cc2)nc2cnc(N3CCNCC3)nc2n1Cc1cccs1`, for which the concentration at half-maximal activity (AC50) is 15.8 µM (active).

By AC50 is commonly meant the concentration at which the activity in the assay is half-maximal.
